Test results published in PubChem BioAssay (NCATS).
Records with an inconclusive call do not appear. Calls of active or inactive are those of the source. The call rests on the fitted dose curve; in most records, active means well fitted curve in the direction sought with a large enough effect; inconclusive means small, poorly fitted or top-dose-only effect, or another doubt; inactive means no such curve, though single readings can be large; an effect the other way counts as inactive or inconclusive.

Columns and labels:
[1] = molecular target: Cellular tumor antigen p53 (Homo sapiens) (UniProt P04637); experiment: Primary qHTS for small molecule compounds that upregulate eGFP-tagged delta133p53alpha (in N-terminal) cells. (AID 2060322); details: NCI-H358 eGFP-delta133p53alpha fluorescence, 24 h; activation: stronger effect = higher value;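 further: series mostly up to about 56 µM; 0% = DMSO vehicle and 100% = reference activator; nearly all actives have a fitted effect of over 75% in size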
Sequence of Cellular tumor antigen p53 (Homo sapiens) (P04637 whole entry, looked up): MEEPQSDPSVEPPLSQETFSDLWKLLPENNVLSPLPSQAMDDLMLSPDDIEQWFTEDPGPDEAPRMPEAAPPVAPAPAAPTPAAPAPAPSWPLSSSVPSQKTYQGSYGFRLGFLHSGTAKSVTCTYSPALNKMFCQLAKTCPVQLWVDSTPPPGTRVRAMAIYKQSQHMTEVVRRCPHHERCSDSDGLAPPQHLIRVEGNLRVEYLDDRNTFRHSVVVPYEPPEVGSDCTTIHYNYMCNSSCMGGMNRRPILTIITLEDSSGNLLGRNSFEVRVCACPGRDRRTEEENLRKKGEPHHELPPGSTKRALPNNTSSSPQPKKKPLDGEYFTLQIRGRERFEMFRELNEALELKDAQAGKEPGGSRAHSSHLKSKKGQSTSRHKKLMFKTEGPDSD
How it was run: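 NCI-H358 cells pre-induced 24 h with 10 ng/ml doxycycline to express N-terminal eGFP-delta133p53alpha, then dosed 24 h at 37C without doxycycline; fixed, Hoechst-stained, GFP intensity by laser scanning cytometry, normalized to DMSO (0%) and 57.5 uM 5-azacytidine (100%).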

[2] = molecular target: Aldehyde dehydrogenase, mitochondrial (Homo sapiens) (UniProt P05091); experiment: qHTS for Inhibitors of the Aldehyde Dehydrogenase Family (ALDH2) Primary screen (AID 2061308);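 further: plate controls were vehicle for no effect and reference inhibitor for full effect; nearly all actives have a fitted effect of over 55% in size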
[3] = molecular target: Retinaldehyde dehydrogenase 3 (Homo sapiens) (UniProt P47895); experiment: qHTS for Inhibitors of the Aldehyde Dehydrogenase Family (ALDH1A3) Primary screen (AID 2061315);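 further: plate controls were DMSO vehicle for no effect and reference inhibitor for full effect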

CC(=O)O[C@@H]1[C@H](O)[C@@H](O[C@@H]2O[C@@H](C)[C@H](O[C@@H]3OC[C@@H](O)[C@H](O[C@@H]4OC[C@@H](O)[C@H](O)[C@H]4O)[C@H]3O)[C@@H](O[C@@H]3O[C@H](CO)[C@@H](O)[C@H](O)[C@H]3O)[C@H]2O)[C@H](OC(=O)[C@]23CCC(C)(C)C[C@H]2C2=CCC4[C@@]5(C)CC[C@H](O[C@@H]6O[C@H](C(=O)O)[C@@H](O)[C@H](O[C@@H]7OC[C@@H](O)[C@H](O)[C@H]7O)[C@H]6O[C@@H]6O[C@H](CO)[C@H](O)[C@H](O)[C@H]6O)[C@@](C)(C=O)C5CC[C@@]4(C)[C@]2(C)CC3)O[C@@H]1C (stereo partly drawn)
inactive: activation [1] -9.16% | activity change, negative = inhibition [2] 5.14% [at 11.2 µM] | activity change, negative = inhibition [3] -8.36% [at 11.2 µM]

C=CC(C)(C)c1[nH]c2ccccc2c1C[C@@H]1NC(=O)[C@H](Cc2c[nH]c3ccccc23)NC1=O
inactive: activation [1] 6.25% | Potency [2] | Potency [3]

Cc1cccc(S(=O)(=O)N2CCC[C@@H]2CCN2CCC(C)CC2)c1
inactive: activation [1] 0% | Potency [2] | Potency [3]

COc1ccc(C2(O)c3ccccc3NC(=O)C2OC)cc1 (stereo not drawn)
inactive: activation [1] -2.29% | Potency [2] | Potency [3]

CCOC(=O)Cn1cccc1-c1nc(-c2ccc(OC)cc2)c(-c2ccc(OC)cc2)s1
inactive: activation [1] 27.6% | Potency [2] | Potency [3]

COC(=O)C1=COC(O[C@@H]2O[C@H](CO)[C@@H](O)[C@H](O)[C@H]2O)[C@H]2[C@@H]1[C@H](OC(=O)CCc1ccc(O)cc1)C[C@]2(C)O (stereo partly drawn)
inactive: activation [1] 21.4% | Potency [2] | Potency [3]
